In the library only some 0.9% were active in any assay of this set; here they are far more common.
TAR Tat displ – HIV-1 TAR-Tat binding disruption | HIV-1 TAR RNA, Tat peptide displacement FRET; hits give high values | z-score (test concentration not listed) | hit rate 0.6% among 100,000; active = z-score of 3 or more in at least 2 runs
CDC25B-CDK2 inh – human CDC25B-CDK2/CyclinA binding inhibition; P30305+P24941; HTRF CDC25B-CDK2/CyclinA binding, anti-His/anti-Flag; hits give high values; z-score (no concentration beside the values); hit rate 0.72% among 94,000; AID 1259370; in the data active = z-score above about 3.2
* = called active by the depositor; . = no result given.

SMILES	TAR Tat displ	CDC25B-CDK2 inh
O=C(CSc1nnc(-c2cccnc2)o1)NC1CCCC1	4.56*	0.52
O=C(CCCN1C(=O)C(c2ccccc2)Oc2cccnc21)N1CCc2ccccc21 (stereo not given)	1.48	.
CCC1CCCCN1CCCNC(=O)C1CCCN(S(=O)(=O)N2CC(C)CC(C)C2)C1 (stereo not given)	1.33	.
O=c1c(S(=O)(=O)c2ccccc2)c[nH]c2c(F)cccc12	1.51	0.52
Cc1c(C(=O)O)sc2ncnc(NC3CCCC3)c12	0.65	.
CCSc1ncc2c(=O)n(CC(=O)N3CCc4ccccc43)cnc2n1	9.7*	.
CC(C)C(=O)N(c1ccc2oc(=O)sc2c1)S(=O)(=O)c1cccs1	0.34	-2.75
N#CC1=C2SCN(C3CCCC3)CN2C(=O)CC1c1ccc(F)cc1 (stereo not given)	0.82	4.01*
Cc1cc(F)ccc1NC(=O)CC(C)S(=O)(=O)c1ccc2c(c1)CCN2C(=O)C1CC1 (stereo not given)	-0.42	.
CCn1cc(C(=O)N2CCc3ccccc32)c(=O)c2cc(S(=O)(=O)N3CC(C)CC(C)C3)ccc21 (stereo not given)	1.95	-0.41
CN(C)CCCNc1cc(N2CCCCC2)c2noc3c2c1C(=O)c1ccccc1-3	1.66	0.05
CC1CCc2c(sc3c2CSC(C(=O)NC2CC2)=C3)C1 (stereo not given)	0.09	.
O=S(=O)(c1ccc2[nH]c3c(c2c1)CCCCC3)N1CCCCC1	3.36*	.
CCN1CCN(c2cc(NCC(=O)O)c3c4c(onc24)-c2ccccc2C3=O)CC1	0.3	0.53
Cc1ccc(S(=O)(=O)[C@H]2CS(=O)(=O)C[C@@H]2NCc2cccnc2)cc1	1.89	-2.02
CS(=O)(=O)CCC(C(=O)N1CCCCC1)N1Cc2ccccc2C1=O (stereo not given)	0.06	.
C(=C\c1nn2cnnc2s1)/c1ccco1	20.8*	-0.67
O=C(Cn1nc2c(cc1=O)CCCC2)Nc1ccc2c(c1)OCO2	6.23*	.
COc1ccc2cc(NC(=O)Nc3ccc(OC)c4cccnc34)n(C)c2c1	0.07	14.4*
CNc1nc2[nH]c(=O)cc(O)c2s1	-1.51	1.8
Cc1ccc(-c2nnc3sc(/C=C/c4ccco4)nn23)cc1	19.7*	14.3*
CC1(C)Cc2c(sc(N)c2C(N)=O)CO1	-0.25	0.4
CCCc1nn2c(=O)cc(COc3cc(C)ccc3C)nc2s1	0.21	0
O=C(/C=C/c1ccccc1)NC(=S)Nc1ccc2oc(-c3ccncc3)nc2c1	.	-2.69
Cc1c(N)ccc2[nH]c(-c3ccc(N)cc3)nc12	2.37	-3.1
SMILES	TAR Tat displ	CDC25B-CDK2 inh
Cc1cc(C(=O)C(=O)Nc2nnc(-c3ccco3)s2)c(C)n1-c1ccc(Cl)cc1	19*	-1.33
COc1cccc2c1Oc1ncccc1N(C(=O)CCC(=O)O)C2	0.06	1.76
Cc1cc(N2CCCCC2)nc(N2CCN(S(=O)(=O)c3ccc4nc(C)sc4c3)CC2)n1	1.08	.
Cc1c(C(=O)N2CCC(C)CC2)c(S(=O)(=O)N2CCc3ccccc3C2)c(C)n1C	2.23	.
N#Cc1c(SCC(=O)NCC2CCCO2)nc2c(c1-c1ccco1)CC/C2=C/c1ccco1 (stereo not given)	20.4*	.
O=C(Nc1ccccc1F)N1CCN2CCCCC2C1 (stereo not given)	-0.54	.
CCOC(=O)c1ccc(N2CSC3=C(C#N)C(c4ccc(C)cc4)CC(=O)N3C2)cc1 (stereo not given)	-1.62	6.13*
O=C(CCc1ccc(-c2ccc(F)cc2)o1)NCC1CCCO1 (stereo not given)	1.21	.
O=C1c2ccccc2C(Nc2cccnc2)N1c1cccnc1 (stereo not given)	-0.44	-0.21
Cc1nc(-c2ccccc2)c(-c2ccccc2)s1	1.7	-0.54
O=C1CC(C(=O)Nc2ccc(Cl)cc2)n2ncnc2N1 (stereo not given)	0.9	3.92*
COc1ccc(C2CC(=O)N3CN(C4CCCCC4)CSC3=C2C#N)c(OC)c1 (stereo not given)	1.6	0.97
CCN1CCN(c2nc(N(CC)CC)nc(N)c2[N+](=O)[O-])CC1	0.44	.
O=C(NC1CCCCC1)NC1CCN(c2nc3ccccc3s2)CC1	1.27	-1.33
N#CC1=C2SCN(C3CCCCC3)CN2C(=O)CC1c1cccc2ccccc12 (stereo not given)	0.13	4.16*
COc1ccccc1-n1cnc2cc(NCc3ccco3)ccc21	-0.57	6.19
Clc1cccc(-c2ccc(-c3nn4c(-c5ccco5)nnc4s3)o2)c1	17.4*	-0.52
COCc1cc(CN2CCN(c3ccccc3OC)CC2)c(O)c2ncccc12	.	-0.7
O=c1cc(COc2ccc(Cl)cc2)nc2sc(-c3ccco3)nn12	35.7*	-0.91
O=C(CN1c2ccccc2NC2=C(C(=O)CCC2)C1c1ccco1)NC1CCCC1 (stereo not given)	-9.61	.
CC(C)NC(=O)NCCn1cnc2cc(C(=O)NC3CCCC3)ccc21	-0.04	.
O=C(NCC1CCCO1)c1ccc(NC(=O)c2nsc3ccccc23)cc1 (stereo not given)	-0.17	.
CCn1c(C(=O)OC)cc2oc(C)cc21	0.52	-0.04
O=C1CC(c2cccs2)Cc2nc(NCCSc3ccc(Cl)cc3)ncc21 (stereo not given)	0.17	21.3*
CC(C)=CCC/C(C)=C/CC/C(C)=C/CC/C(C)=C/CC/C(C)=C/CC/C(C)=C/CC/C(C)=C/CC/C(C)=C/CC/C(C)=C/CO	31.6*	.
SMILES	TAR Tat displ	CDC25B-CDK2 inh
CCc1ccc(S(=O)(=O)Nc2cc(Br)c(O)c3ccccc23)cc1	.	17.9*
N#CC1=C2SCN(Cc3ccco3)CN2C(=O)CC1c1cccc2ccccc12 (stereo not given)	1.62	-1.51
O=C(CN1c2ccc(Br)cc2-c2ccccc2S1(=O)=O)NCc1ccncc1	0.85	-0.03
O=C1CCCc2cc(S(=O)(=O)N3CCc4ccccc43)ccc2N1	1.43	.
COc1cccc2c1Oc1ncccc1NC2	0.72	8.56*
CCN(CC)C(=O)c1oc2ccccc2c1NC(=O)c1ccc2c(c1)OCO2	7.04*	.
Cc1ccc(CNC(=O)Cn2ncn3c(cc4sc(C)cc43)c2=O)cc1	-0.81	-2.12
CCOC(=O)c1cnc2ccc(Br)cc2c1Nc1ccc(N(C)C)cc1	7.66*	-0.69
Cn1nc(-c2ccccc2F)c2cc(C(=O)NC3CCCC3)sc21	.	-0.84
O=C(NCCO)Nc1ccc2snnc2c1	1.79	10.8*
O=C(O)CCCNc1cc(N2CCN(C3CCCCC3)CC2)c2noc3c2c1C(=O)c1ccccc1-3	-3.41	12.9*
CCOC(=O)c1cc(C)n(CC2CCC(C(=O)NC3CCC(C)CC3)CC2)c1C (stereo not given)	0.01	.
O=C(O)c1nccnc1C(=O)Nc1ccccn1	-0.51	-1.42
Cc1ccc(-c2noc(C(C)NS(C)(=O)=O)n2)cc1 (stereo not given)	2.23	-1.36
CC(=O)Oc1cc(-c2coc3cc(OC(C)=O)c(OC(C)=O)c(OC(C)=O)c3c2=O)cc(OC(C)=O)c1OC(C)=O	24.8*	.
CN(C1CCCC1)S(=O)(=O)c1ccc(C(=O)Nc2sc3c(c2C(N)=O)CCC3)cc1	-0.59	.
CN(C)CCNc1cc(N2CCOCC2)c2noc3c2c1C(=O)c1ccccc1-3	-1.38	-2.04

High-throughput results (PubChem BioAssay)
